The results in this text go back to PubChem BioAssay AID1347426 (Functional Genomics Laboratory (NCATS/FGL), 2020).

In all, about 31,000 sequences went through this assay and about 1,400 (4.5%) were called active. This is one part of a sample in which actives are shown more often than they occur. Values without a mark were called inactive.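 Rule for the calls: active = median seed-adjusted z-score above 1 or below -1; inactive = the rest.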

This test can be described thus: Novel Modifiers of Survival Motor Neuron (SMN) Protein: Gene Identification via Genome-wide siRNA Screen.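 Note: luminescence tracks full-length SMN protein made from the SMN2 reporter.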 The following applies: HEK293T SMN2-luciferase reporter, siRNA knockdown, 72 h; actives lie on both sides. In outline: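 siRNA screen, 10418 genes ×3 siRNAs; 1 pmol/well, lipid reverse transfection into HEK293T SMN2-luc reporter line. 72 h, 37 °C, 5% CO2; ONE-Glo readout. Data: neg-ctrl normalized, log10, MAD; hit = MAD >1.0 or < -1.0.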
(In general: In a reporter assay the amount or activity of a reporter protein is the signal.)
For GGAUUCAUCCGGUCCAGAUTT against PEX5L, the median seed-adjusted z-score was 0.0982.
For AGAAGACUCUGGUAAUGUATT against WHSC1 the value was 1.17 (active); for GAACUAAUCCUGUUCAACATT against ATXN3, 0.04.
The value for GGAGGAUCCCAUUAUACUATT against LPA was -0.321; that for GGAGAUCGUUCUGCACAGATT against PAEP was -0.0632; that for CCACAAGGGUUAUCUGUCATT against MAPK4 was 0.235.
For CCAAGGAGUCGUCUACUUUTT against B3GAT3 the value was -0.00603.
On to CUCUAACUAUGAUCUCGUUTT against CDS1, for which the median seed-adjusted z-score was 0.0208.
As for GCUACUCCCUGAUUCAGAATT against SLC2A7, the median seed-adjusted z-score is -0.0337.
For GAACCUCGUUUCGAAAUUUTT against RIOK2 the value was -0.16.
For CACUGAAUGUGAGAGCUGUTT against HRC the value was 1.06 (active); for GAGUUAACGUAUCAGAACATT against LRRFIP1, -0.181; for GCGGAACACGAAGAAGUAATT against TMPRSS11E, 0.0512.
For CCAGUGUCAUAAACCUGUATT against NUDT4 the value was -0.0306; for CAAACCUAACUAUACAUAATT against ZNF107, 0.0761; for GGAUAUCAACUUAUUAGAUTT against XPO1, 1.12 (active).
For GGGCCGAACUGAAAUACGATT against FGD2, the median seed-adjusted z-score is 0.0293.
The value for GGAGCAACAUUAUAGUCAATT against TGS1 was -0.564; that for AAAACUUACGAACAACAAATT against TBR1 was -0.388.
The value for GUAUCUGCGAGGACGAAAATT against RNF113B was -0.228; that for CGCCCAACCUUACUACCUUTT against TXNDC14 was -2.39 (active).
The value for GGCUAUGCAGGUCCACUGUTT against DDR1 was -0.166; that for CGUCAGCGGUUUAGCUGGATT against SLC25A10 was -0.571; that for GGACAAAUUUUGGAGAGAATT against COG2 was 0.791.
On to GAAUGAUGAUGCAUGCCUUTT against MS4A10, for which the median seed-adjusted z-score is -0.24.
For GGAGGCUUCUUUAUGAAUUTT against FXYD4 the value was -0.0447.
The value for AGACAAAGAUUGAUAAACATT against SLC24A3 was 0.0177; that for CAAUCUACCUAAUCAAGCUTT against ROD1 was 0.42; that for CCAUUUGACUUUAUGGAGATT against RRM2 was -3.84 (active).
The value for CAUCCAUGGUUAAGUCAUATT against PTK6 was -0.295; that for CUAUCAUAGUGACAAGCGATT against GJA5 was 0.707; that for CCCAGUCAAUCAAAGGAAATT against CD3G was -0.0274.
For GAGCAUGUUUUUACCCUUUTT against MGC17403, the median seed-adjusted z-score was 0.204.
The value for GCAGAUAAGUGAACGAGAUTT against SAMHD1 was -1.33 (active).
Turning to GGUGGUUGCUGUAUAUGGATT against KCTD9, the median seed-adjusted z-score is 1.31 (active).
For GACUAGUUUUGAUCAGGAATT against ZBTB5 the value was 0.314; for CCACCUUCCUUAUCGACAUTT against FZD8, -0.177; for CCUAUGAUCCAACACCAUATT against GMPPA, 0.619.
The value for CCACCGAUUUGAUCCCAAATT against NAPSA was -0.336.
For GGAUGCACUUUGUCCGAAATT against SPATA5 the value was -1.04 (active); for GCAUCUAAAGAGCUACAGATT against ZNF584, 0.172.
Take CGAUAAUCUGGGCUACAGATT against ADD1: the median seed-adjusted z-score was -0.0129.
For the sequence CAACAGAAUAUGCCGUAUATT against SNRPA1, the median seed-adjusted z-score was -2.71 (active).
The value for GCAUCCCUACGGUUGUUGATT against EIF2B4 was 0; that for CGAUCAUUACCUCUCCAGATT against ARHGEF4 was 0.332; that for CGAUAUCUUCACCACAUUATT against KCNJ6 was -1.6 (active).
The value for GAUCAGGACUUUAUGUUCATT against ZNF225 was 0.0761.
Consider ACAUGUGGGUGACGGUUUUTT against SRM, for which the median seed-adjusted z-score was 0.
The value for GGUCUGUUCUUCUUACAGATT against PRKCB1 was 0.0463.
On to GGGUCUCAGAAGACGUGUATT against CRAT, for which the median seed-adjusted z-score is -1.42 (active).
The value for CUACAAGACAGGCAAUCUATT against IFI30 was 0.401; that for GAUUGAAACUGACAAGACATT against DLST was 1.16 (active).
Take GAAUCUGGUGGGCCCUUUATT against POFUT2: the median seed-adjusted z-score is -0.86.
Consider CGAUGAAGGGUUCCGAUUATT against CR1, for which the median seed-adjusted z-score was 0.143.
For CAGCUGUAGUUCUAACUAUTT against ZNF23 the value was -0.106; for CGCUGAAGUUUGUCCCUAATT against SEPX1, -0.0545.
For the sequence CGGCCUUGAUAAACUGAAATT against SNAPC3, the median seed-adjusted z-score was -1.72 (active).
For AGAGGAACUUUAUUCUUGATT against HNRNPUL2 the value was -0.0273; for CGCAAUAACUGUUUGGUAUTT against EGLN1, 2.05 (active).
Turning to AAGCACAACUUGACCGUGATT against USP20, the median seed-adjusted z-score is -0.369.
The value for GCCGCUUUCGGAAUAAGAUTT against DGKZ was 0; that for AGUCUGUUGGUGCACAAAATT against MDM2 was 0.258; that for CGACAUAACUAUGUUCGGATT against ETF1 was -1.12 (active).
For GGGCUGUGAUCUUGUCGAATT against AGMAT the value was -0.0269; for GGACAAUCCUUUCAUUAAUTT against HTR3C, -0.221; for GAAUGAAGGUUUAUAUUGATT against EPHB3, -0.407.
For CAUUAUCUAUUCUAGACAATT against TTC18 the value was -1.15 (active).
Take GGAUAGUAUGAAUGAUCAATT against SRP54: the median seed-adjusted z-score was 0.203.
Regarding GGAACAUCGAAAUCGUGUATT against DDX6, the median seed-adjusted z-score is 1.12 (active).
